Screens deposited in PubChem by several laboratories.
Most compounds without a hit are left out; they make up all but 3% or so of the library.
5-HT1A blocker: 5-HT1a (human) receptor antagonism; P08908; CHO 5-HT1a Ga15 NFAT-bla reporter, antagonist mode; inhibition, % at 10 µM; hit rate 0.68% among 62,000;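 active = inhibition above the mean of all tested compounds plus 3 SD, cut at about 43% in these data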;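 also: receptor stimulated by 5-CT agonist at 100 nM near EC80; beta-lactamase reporter measured by ratiometric fluorescence of a cleavable substrate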
5HT1E ag: agonists of human 5-HT1E serotonin receptor; CHO 5-HT1E Ga15 NFAT-bla reporter, FRET; 0% DMSO wells, 100% control agonist wells; activation, % at 6 µM; hit rate 0.69% among 65,000; AID 574;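 active = activation above a set limit, the screen-wide mean activation plus 3 SD, cut at about 8.5% in these data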
Target sequence (P28566 whole entry, looked up): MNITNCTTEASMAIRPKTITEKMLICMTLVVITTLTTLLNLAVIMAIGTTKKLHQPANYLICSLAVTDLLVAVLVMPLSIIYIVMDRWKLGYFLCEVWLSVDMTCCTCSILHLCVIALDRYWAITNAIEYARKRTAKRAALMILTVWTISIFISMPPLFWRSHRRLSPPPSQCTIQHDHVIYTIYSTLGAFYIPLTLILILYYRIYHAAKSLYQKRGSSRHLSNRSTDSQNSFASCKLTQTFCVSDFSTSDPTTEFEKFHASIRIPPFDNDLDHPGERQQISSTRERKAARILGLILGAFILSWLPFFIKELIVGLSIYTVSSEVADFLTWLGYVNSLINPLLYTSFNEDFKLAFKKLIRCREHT
5HT1E antag: 5-HT1E (human) receptor antagonism. CHO 5-HT1E Ga15 NFAT-bla reporter, FRET, antagonist. hit rate 0.99% among 65,000. P28566. inhibition, % at 6 µM. AID 571;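 active = inhibition above a set limit, the mean inhibition across every tested compound plus 3 SD, cut at about 29% in these data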;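 also: signal is the 460 over 535 nm emission ratio of beta-lactamase substrate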
HTR1A agonist: agonists of human 5-HT1a serotonin receptor; P08908; CHO 5-HT1a Ga15 NFAT-bla reporter, FRET ratio; 0% basal, 100% maximal reference agonist; activation, % at 10 µM; hit rate 0.56% among 65,000;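 active = activation above the screen-wide mean activation plus 3 SD, cut at about 19% in these data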
HER2 expr 66K: inhibitors of human Her2 kinase expression; P04626; SKBR-3 HER2 protein level, AlphaScreen, 18-24 h; active compounds read low; HER2 level % of control, % at 10 µM; hit rate 0.69% among 65,000; AID 645;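 active = HER2 level under 5% of the carrier-only control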;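 also: lower value means stronger loss of Her2 protein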
Each line names hits and unclear results; the compound was inactive in the other large screens.

CCn1c2ccccc2c2nnc(SCc3ccccc3)nc21	5HT1E antag 32.8
N#Cc1nc(COc2ccc(F)cc2)oc1N1CCN(Cc2ccccc2)CC1	none
O=c1oc2c(CN3CCCCCC3)c(O)ccc2cc1-c1nc2ccccc2[nH]1	5HT1E antag 30
Cc1cc(NC(=O)c2ccc(NC(=O)C(C)Oc3ccccc3)cc2)no1 (configuration not stated)	none (no result: HER2 expr 66K)
Cc1sc2ncn(CC(=O)OCC(=O)NC(C)(C)C)c(=O)c2c1C	none
COCCn1c(-c2ccc(Cl)cc2)cnc1SCC(=O)NCc1cccs1	none
COc1ccc(OC)c(N=c2oc3cc(O)ccc3cc2C(N)=O)c1	5HT1E ag 12, HTR1A agonist 39
CCOc1ccc(-c2[nH]ncc2Oc2ccccc2OCC)c(O)c1	HER2 expr 66K -18
Cc1cc(OCC(=O)Nn2cnnc2)ccc1Br	none (no result: 5-HT1A blocker)
CCOC(=O)C1CCN(CC(=O)Nc2c(C(=O)OC)[nH]c3ccccc23)CC1	none
Cc1nc2sccn2c1-c1nc(C2CC2)c(C(=O)c2ccc3c(c2)NC(=O)CO3)s1	none
COc1ccc2nc3sc(C(=O)N4CCN(C)CC4)cc3cc2c1	5HT1E ag 25
COC(=O)c1[nH]c2ccc(Br)cc2c1NC(=O)CN1CCN(C2CCCCC2)CC1	HER2 expr 66K -21
CCOC(=O)C1CCN(CC(=O)Nc2c(C(=O)OC)[nH]c3ccc(Cl)cc23)CC1	5HT1E antag 29
C/C(Cl)=C\Cn1c(N2CCCCCC2)nc2c1c(=O)n(C)c(=O)n2C	5HT1E antag 35
c1ccc(CCn2nnnc2C(c2cccnc2)N2CCN(c3nc4ccccc4s3)CC2)cc1 (configuration not stated)	none
COc1cc(C(=O)Nc2nc3ccccc3[nH]2)cc(OC)c1OC	none
O=C(CSc1nnc(COc2ccc3c(c2)CCCC3)o1)Nc1ccc(F)cc1	5HT1E ag 9.3
CCOC(=O)CNC(=O)Cn1cnc2ccc(S(=O)(=O)N3CCC(C)CC3)cc2c1=O	none
CCC(CC)c1nc2cc(OC)c(OC)cc2c(=O)o1	5HT1E ag 35.0 (no result: 5-HT1A blocker)
CN(C)CCCN1C(=O)C(=O)/C(=C(/O)c2ccc3c(c2)OCCO3)C1c1ccccn1 (configuration not stated)	HTR1A agonist 81
Nc1nc(-c2cccs2)c(NC(=O)c2ccccc2)s1	HER2 expr 66K -11
N=c1n(Cc2ccccc2)c2ccccc2n1CC(O)COc1ccccc1 (configuration not stated)	HTR1A agonist 20
Nc1c(S(=O)(=O)c2ccccc2)c2nc3ccccc3nc2n1/N=C/c1cccc(O)c1	HER2 expr 66K -28
COc1ccc(C)cc1NC(=O)CSc1nnnn1Cc1ccccc1	none
Oc1ccc(CN2CCN(Cc3ccccc3)CC2)c2cccnc12	5HT1E antag 30
Cc1cccc(N2CCN(C(=O)c3ccc(Cl)c(S(=O)(=O)NCc4ccco4)c3)CC2)c1C	5HT1E ag 16
Cc1ccc(S(=O)(=O)N2CCCSCC2)cc1	HTR1A agonist 49
COc1cc(N2C(=O)NC3CC2(C)Oc2ccccc23)cc(OC)c1OC (configuration not stated)	none
Cn1c(=O)c2c(nc(N3CCOCC3)n2CCSc2nc3ccccc3s2)n(C)c1=O	none
Cc1cc(NC(=O)CSc2nc3ccccc3c(=O)n2C2CCCC2)no1	5-HT1A blocker 58, 5HT1E antag 65
O=C(CN1CCC(NC(=O)c2cccc(F)c2)CC1)NCc1ccccc1F	HTR1A agonist 27
COc1ccccc1C1CC(=O)Nc2cc3c(cc21)OCCO3 (configuration not stated)	5HT1E antag 47
CCOC(=O)c1[nH]c(C)c(C(=O)Nc2cc(OC)ccc2OC)c1C	5HT1E antag 49
Cc1c(/C=N/n2cnnc2)c2ccccc2n1CCOc1ccc(Cl)cc1	5HT1E antag 33
C=C(C)Cn1c(CCCNC(=O)C(C)(C)C)nc2ccccc21	none
CCOC(=O)CS(=O)(=O)c1ccc2ccccc2c1	none
Cn1cc(C(=O)c2ccc(Cl)cc2)cc1-c1nc2ccccc2n1C	none
CCNc1nc2c(c(=O)n(Cc3ccccc3)c(=O)n2C)n1Cc1ccccc1	HTR1A agonist 37
O=C1N(CN2CCN(c3cccc(Cl)c3)CC2)c2ccccc2C12OCCCO2	5HT1E ag 24
CCOC(=O)N1CCC(n2c(=S)[nH]c3cc(OCC)c(OCC)cc3c2=O)CC1	HER2 expr 66K 0.2
N#Cc1nc(COc2ccc(Cl)cc2)oc1N1CCCCCC1	none
Cn1c(Cn2c(=O)sc3ccccc32)nnc1SCC(=O)N1CCOCC1	none
CCCCn1c(=N)n(CC(O)COc2ccc(C)cc2)c2ccccc21 (configuration not stated)	5-HT1A blocker 53
Cc1ccc(C(=O)Nc2nc3ccccc3c(=O)s2)cc1	5-HT1A blocker 66.6
CC(=O)N(C)c1ccc(NS(=O)(=O)Cc2ccccc2)cc1	HTR1A agonist 69
Cc1oc(-c2ccc(Cl)cc2)nc1CN1CCCC(C(=O)NCCCN2CCOCC2)C1 (configuration not stated)	5HT1E ag 23
COC(=O)CSc1cc(SCC(=O)OC)c(C#N)c(SCC(=O)OC)c1	HER2 expr 66K 2.9
OC(COCc1ccco1)CN1CCN(C(c2ccccc2)c2ccccc2)CC1 (configuration not stated)	none
N#CC1=C2SCC(O)(c3ccccc3)N2C(=O)CC1c1cccs1 (configuration not stated)	5HT1E antag 34.1
COc1ccccc1CC(NC(C)=O)C(=O)N1CCN(C(=O)Nc2ccccc2Cl)CC1 (configuration not stated)	none
COC(=O)c1[nH]c2ccc(C)cc2c1NC(=O)CCN1CCN(C2CCCCC2)CC1	none
Cc1nn2c(-c3ccco3)nnc2c2ccccc12	HER2 expr 66K -1.1
CCOC(=O)C1=C(C)NC(=O)NC1c1ccc(OCC(=O)Nc2ccccc2)c(OC)c1 (configuration not stated)	5HT1E ag 88.9
Oc1ccc2ccccc2c1CN1CCN(c2ccccc2F)CC1	5HT1E ag 13.8
Cc1[nH]c2ccc(Br)cc2c(=O)c1CN1CCCCC1	HTR1A agonist 104
Clc1ccc(-n2nnnc2SCc2c(-c3ccccc3)nc3sccn23)cc1	none
CCOC(=O)c1oc2ccccc2c1NC(=O)c1cc(OC)cc(OC)c1	5HT1E ag 112
COC(=O)c1ccc2[nH]c(C)c(CN3CCCC3)c(=O)c2c1	none
COc1cc(Cl)c(C)cc1NC(=O)COC(=O)c1cnc(C)cn1	none
Cc1ccc(-c2nnc3n2N=C(c2ccc(Br)cc2)CS3)cc1	none
Cc1ccc(C)c(S(=O)(=O)c2c(N)n(/N=C/c3ccco3)c3nc4ccccc4nc23)c1	none
CCOC(=O)c1c(C)oc2c1c(C=NC1CCS(=O)(=O)C1)c(O)c1ccccc12 (configuration not stated)	none
